# Screens deposited in PubChem by several laboratories.
# A selection: hits, their analogues and other compounds. The true share with any hit is near 3.3%.
# Mcl1-Bid inh: Mcl-1/Bid binding inhibitors, primary screen, biochemical, TR-FRET, 1536-well. TR-FRET Mcl-1/Bid-Dy647 peptide binding. inhibition, % at 21.7 µM. 220,000 compounds, 0.97% hits;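 active = compounds that cut the binding signal by more than half at the single screening dose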;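 also: His-tagged Mcl-1 with europium anti-His antibody binding Bid BH3 peptide; 0% = Mcl-1 plus peptide wells and 100% = peptide-only wells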
# Mcl-1 Bim block: inhibitors of Bim peptide binding to Mcl-1, primary screen, biochemical, bead-based flow cytometry, multiplex. Bim peptide-Mcl-1 binding. 190,000 compounds, 0.1% hits. inhibition, % at 10 µM. Induced myeloid leukemia cell differentiation protein Mcl-1 (Homo sapiens), Q07820; in the data active = inhibition above about 40%;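 also: 0% = no compound tracer wells and 100% = peptide blocker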
# p47phox inh: p47phox/p22phox peptide binding inhibitors, primary screen, biochemical, uHTS, NADPH oxidase regulatory subunit; Neutrophil cytosol factor 1 (Homo sapiens), P14598; fluorescence polarization, 2 h; inhibition, % at 24.7 µM; 220,000 compounds, 0.53% hits;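 also: 0% = p47phox with labelled peptide and 100% = labelled peptide alone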
# Target sequence (P14598 whole entry, looked up): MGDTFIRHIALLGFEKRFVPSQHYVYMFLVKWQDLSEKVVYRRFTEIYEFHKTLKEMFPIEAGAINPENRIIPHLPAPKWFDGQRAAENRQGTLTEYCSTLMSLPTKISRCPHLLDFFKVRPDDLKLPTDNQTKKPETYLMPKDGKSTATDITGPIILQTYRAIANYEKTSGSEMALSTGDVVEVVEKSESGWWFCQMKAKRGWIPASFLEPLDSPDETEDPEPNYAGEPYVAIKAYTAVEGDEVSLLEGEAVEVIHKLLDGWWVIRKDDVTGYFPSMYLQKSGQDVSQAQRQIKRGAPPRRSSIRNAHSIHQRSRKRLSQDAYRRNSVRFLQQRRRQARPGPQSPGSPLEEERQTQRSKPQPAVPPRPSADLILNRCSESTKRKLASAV
# eIF4E 4G PPI: eIF4E–eIF4G protein interaction inhibitors, primary screen, biochemical, uHTS, TR-FRET, eIF4GI fragment | Eukaryotic translation initiation factor 4E (Mus musculus) + Eukaryotic translation … | TR-FRET eIF4E-eIF4GI(517-606) binding, 2 h | inhibition, % at 21.7 µM | 220,000 compounds, 0.37% hits | AID 782, 2007;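 also: 0% = full FRET control wells and 100% = background wells lacking eIF4GI fragment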
# Mcl1-Noxa inh: Mcl-1/Noxa binding inhibitors, primary screen, biochemical, TR-FRET, 1536-well | Induced myeloid leukemia cell differentiation protein Mcl-1 (Homo sapiens), Q07820 | TR-FRET Mcl-1/Noxa peptide binding, 2 h | inhibition, % at 21.7 µM | 220,000 compounds, 1.5% hits | AID 1022, 2008;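 active = compounds that cut the protein-peptide binding signal by more than 50% relative to plate controls in a single-dose test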;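 also: His-tagged Mcl-1 with rhodamine Noxa BH3 peptide and terbium anti-His antibody; 0% = Mcl-1 plus Noxa peptide wells and 100% = peptide-only wells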
# 14-3-3 Bad inh: inhibitors of 14-3-3 zeta/Bad binding, primary screen, biochemical, TR-FRET, bovine 14-3-3 zeta. 14-3-3 protein zeta/delta (Bos taurus), P63103. TR-FRET 14-3-3zeta/Dy647-pBad peptide displacement, 1 h. inhibition, % at 21.7 µM. 220,000 compounds, 0.71% hits;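 active = inhibition above about 70%, limit read from the data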;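 also: 0% = full 14-3-3 plus peptide FRET controls and 100% = background without 14-3-3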
# Target sequence (P63103 whole entry, looked up): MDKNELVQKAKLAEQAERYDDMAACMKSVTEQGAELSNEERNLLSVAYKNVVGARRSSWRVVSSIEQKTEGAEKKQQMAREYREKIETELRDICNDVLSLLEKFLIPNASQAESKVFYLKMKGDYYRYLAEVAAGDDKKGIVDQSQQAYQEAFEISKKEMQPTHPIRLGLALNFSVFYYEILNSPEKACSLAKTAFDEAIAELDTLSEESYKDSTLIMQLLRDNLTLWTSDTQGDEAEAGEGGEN
# * hit, by the source's call; nt = not tested or not shown; [ ] = remark or other dose.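 The calls were made as follows, unless noted: active = inhibition above about 30% (limit read from the data); inactive = the rest.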
SMILES,Mcl1-Bid inh,Mcl-1 Bim block,p47phox inh,eIF4E 4G PPI,Mcl1-Noxa inh,14-3-3 Bad inh
O=C(CSc1ccccn1)N/N=C/c1ccccc1[N+](=O)[O-],10.7,-2.0,-3.1,20.9,10.5,83.8*[fluorescence artefact?]
O=C1NCCN1c1ccc(CN2CCN(C3CCCCC3)C(CCO)C2)cc1 (centres undefined),-22.8,0.0,64.0*,4.4,-8.9,2.8
Cc1ccccc1Nc1cc(C)c2c(O)cccc2n1,-1.5,-2.0,-23.9,0.4,50.5,-1.8
Cc1ccc(NC(=O)c2ccccc2OCC(=O)Nc2cccc(Cl)c2C)nc1,2.7,2.0,22.1,13.4,4.3,65.7
CN(C)c1ccc(/C=C2\SC(=O)N(CCc3nnc(N)s3)C2=O)cc1,-108.8,nt,-137.3,7.6,67.2*,23.5
O=[N+]([O-])c1ccc2c(OCc3nnc(-c4ccccc4Br)o3)ncnc2c1,6.2,nt,-7.6,3.3,61.0*,7.9
COc1c(Cl)cc(-c2noc(C)c2C(=O)NC(C)C)cc1Cl,-5.1,-4.0,-4.4,41.8*,15.0,0.2
O=C(Nc1nccs1)c1ccc(-c2ccc(Cl)cc2)o1,4.2,0.0,5.9,1.7,8.0,-4.4
CCOC(=O)C1CCN(Cc2ccc(O)c(OC)c2)CC1,18.2,-1.0,-3.3,-4.8,10.2,83.8*
CC1=NOC(=O)/C1=C/c1ccc(N(C)C)cc1,-32.5,-2.0,180.7*,0.8,23.6,-14.2
C/C=C(\C)C(=O)NCCN1C2=NC[C@@H](Cc3ccccc3)N2C[C@H]1Cc1ccc(O)cc1,-0.9,-1.0,-7.5,0.1,11.1,-7.5
CCOc1cc(C(=O)Nc2ccc(N3CCOCC3)cc2)cc(Br)c1OC,-24.5,0.0,-10.3,3.3,60.9*,10.0
Cc1ccc(-c2nc(N)s[n+]2-c2ccccc2)cc1,-46.7,-11.0,93.0*,25.6,19.0,31.8
COc1cc(-c2[nH]ncc2CN2CCN(Cc3cccs3)CC2)cc(OC)c1OC,-29.6,-3.0,-8.7,89.8*,6.8,-1.5
Brc1ccc2c(c1)C(c1cccs1)=NNC(c1cccnc1)=N2,9.8,0.0,-8.8,2.8,21.5,-2.0
CSc1nc2cc(C)nn2c(-c2ccccc2)c1C#N,-6.7,nt,5.5,-2.2,-10.5,94.3*
O=C1NC(CCc2ccccc2)C(=O)N1CCOc1cccc(Br)c1 (centres undefined),13.4,0.0,-10.2,0.3,-3.4,-8.8
O=C(COC(=O)CCC1CCCC1)Nc1ccc(Cl)cc1F,-1.4,-10.0,-2.1,3.0,8.8,-4.6
CN1CCN(c2ccc([N+](=O)[O-])cc2/C=N/NC(=O)c2cccc([N+](=O)[O-])c2)CC1,-0.4,-3.0,1.3,-1.2,90.7*,-3.5
c1ccc(-c2cnnc(SCc3cn4cccnc4n3)n2)cc1,-14.6,1.0,-4.5,6.5,-11.7,77.5*
O=S(=O)(Nc1cc(Sc2cccc3cccnc23)c(O)c2ccccc12)c1ccccc1,-13.4,2.0,13.6,0.6,68.3*,9.5
COc1ccc(C(=O)/C=C/C(=O)N(CC(=O)NC2CCCCC2)Cc2ccccc2OC)c(O)c1,17.2,0.0,33.3*,8.4,10.8,5.4
CC1(C)OC(C)(C)/C(=C/Nc2ccccc2)C1=O,-7.2,-4.0,-12.4,-0.4,0.9,-13.1
CN(C)c1ccc(/C=N/n2c(-c3cccnc3)n[nH]c2=S)cc1,-17.0,-1.0,-16.5,-0.3,55.5*,-3.8
CCCn1c(O)c(N=NC(=O)c2cccnc2)c2cc(Br)ccc21,-14.8,nt,5.1,7.8,12.2,-4.1
SMILES,Mcl1-Bid inh,Mcl-1 Bim block,p47phox inh,eIF4E 4G PPI,Mcl1-Noxa inh,14-3-3 Bad inh
Cc1cccc(NC(=O)C2C(C(=O)O)C3C=CC2C32CC2)c1C (centres undefined),97.4*,-4.0,-1.2,-13.8,13.2,-3.1
CCCN1C(=O)C2(C(C(=O)c3ccc(C)o3)=C(O)C(=O)N2CCCOC)c2ccccc21 (centres undefined),-6.5,nt,-9.0,96.2*,18.3,9.3
Cc1ccc(C(=O)Nc2ccc(C(=O)O)cc2)cc1S(=O)(=O)Nc1cccc([N+](=O)[O-])c1,10.7,0.0,-3.8,0.1,2.7,15.1
Nc1cc(-c2ccc(Cl)cc2)nn1-c1ccccc1,-16.0,-5.0,-2.4,0.6,27.0,-8.3
O=C(O)c1ccccc1-c1ccccc1C(=O)NNc1ccc([N+](=O)[O-])cc1,-28.6,nt,-7.0,-0.8,11.9,3.4
Cc1cccc2cc(-c3ccccc3)c(-c3ccccc3)c[n+]12,-44.5,-2.0,49.2*,-6.4,14.8,-10.7
O=c1c2ccccc2nc(/C=C/c2cccnc2)n1CCc1ccccc1,95.2*,nt,-4.4,11.0,21.9,68.3
O=C(c1ccco1)N1CCN(CC(=O)N2c3ccccc3CCc3ccccc32)CC1,56.5*,-2.0,9.6,4.7,14.8,31.0
CC(C)(C)OC(=O)NCCCC[C@H](NC(=O)c1nc[nH]c1C(=O)N1CCN(c2ccccc2)CC1)C(=O)OC(C)(C)C,-78.0,nt,-21.3,-4.8,-20.8,-3.2
CC(C)[C@@H](C(=O)N1CCNCC1)n1cc(CCO)nn1,8.0,-2.0,-0.1,1.1,5.8,-4.8
Cc1cccc(C)c1NC(=O)CC(NCCc1ccccc1)C(=O)O (centres undefined),-12.7,-5.0,-7.5,23.6,14.7,-1.6
CCOC(=O)C(=O)c1csc(NC(=O)CCSc2ccc(C)cc2)n1,-13.2,-1.0,-7.7,-3.2,10.1,8.8
Cc1nonc1-c1csc(N)n1,-35.0,0.0,-3.3,-0.6,-3.6,-0.1
NS(=O)(=O)c1ccc(CCNC(=O)COC(=O)/C=C/c2ccc(Cl)cc2)cc1,-8.8,0.0,-27.7,4.5,17.6,-2.0
Cc1ccc2nc(SCC(=O)NCc3ccco3)c(C#N)cc2c1,-5.6,-4.0,33.2*,-33.1,-24.4,-13.3
CCOC(=O)c1[nH]ncc1CN1CCN(Cc2ccc(C)cc2)C(CCO)C1 (centres undefined),-8.7,0.0,-3.0,0.6,5.8,-7.1
Brc1cccc(CN2CCCCCCC2)c1,5.5,3.0,-5.1,-10.4,16.0,58.4
